PubChem BioAssay AID1851 (National Center for Advancing Translational Sciences (NCATS), 2009)
Where “and” joins values, the source holds several entries; their conditions need not be identical. Identical values can stand only once. About 5,800 (36%) of roughly 16,000 compounds were called active. About 23% were inconclusive and are not listed. Calls come from the whole dose curve; as a rule, active = well fitted curve in the direction sought with a large enough effect; inconclusive = small, poorly fitted or top-dose-only effect, or effect the other way; inactive = no such curve, though single readings can be large or run the other way. Some of the results follow.

target: Cytochrome P450 2C19 (Homo sapiens) (UniProt P33261); experiment: Cytochrome panel assay with activity outcomes; conditions: recombinant CYP, pro-luciferin dealkylation, luminescence, p450-cyp2c19; series mostly up to 57.1 µM; activity, negative = inhibition: at the top concentration
% is set by controls: 0 for no effect and ±100 for the full control effect.

Sequence of Cytochrome P450 2C19 (Homo sapiens) (P33261 whole entry, looked up): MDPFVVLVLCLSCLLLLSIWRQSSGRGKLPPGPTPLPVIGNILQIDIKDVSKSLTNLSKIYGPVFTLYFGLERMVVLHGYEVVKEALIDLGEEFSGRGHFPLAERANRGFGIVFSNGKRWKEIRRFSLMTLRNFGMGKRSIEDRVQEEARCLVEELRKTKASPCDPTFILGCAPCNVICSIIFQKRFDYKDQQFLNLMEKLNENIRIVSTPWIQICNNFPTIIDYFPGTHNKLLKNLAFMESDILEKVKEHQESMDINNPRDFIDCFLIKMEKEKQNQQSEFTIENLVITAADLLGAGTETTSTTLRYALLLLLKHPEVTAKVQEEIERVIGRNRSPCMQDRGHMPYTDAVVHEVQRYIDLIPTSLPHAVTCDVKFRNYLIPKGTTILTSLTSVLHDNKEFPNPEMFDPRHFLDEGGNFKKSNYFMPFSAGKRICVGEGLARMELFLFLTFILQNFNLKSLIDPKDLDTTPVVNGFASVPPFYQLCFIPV

AC50, inactive:
CC(=O)NNC(=O)C(O)(c1ccccc1)c1ccccc1
CC(C(=O)Nc1cccnc1)N1C(=O)C2C3C=CC(C3)C2C1=O (stereo not given)
Cc1cc(=O)oc2cc(O)ccc12

AC50, active:
NC(=O)/C(=C\c1ccncc1)c1cccc2ccccc12 2510 nM
O=S(=O)(c1ccc(Cl)cc1)c1cnc(-c2cccnc2)nc1-c1ccccc1 2820 nM
Cc1cc(O)c(-c2cc(O)c(C)cc2O)cc1O 794 nM
Cc1cccc(OC2(c3ccccc3)OC(=O)c3ccccc32)c1C (stereo not given) 2510 nM
Cc1cccc2cc(CN(Cc3ccccc3)C(=O)c3cccc(F)c3)c(Cl)nc12 2820 nM
COc1cccc(-c2cncnc2Nc2ccc(F)cc2)c1 398 nM
Cc1cc(N2CCOCC2)ccc1/C=C1\SC(=O)N(C(C)C)C1=O 10000 nM
Clc1ccc2c(c1)C1=C(C(c3ccncc3)O2)C(c2ccc(Br)cc2)n2ncnc2N1 (stereo not given) 708 nM
Cc1ccc(Nc2nc(-c3sc(NC(=O)c4ccc([N+](=O)[O-])cc4)nc3C)cs2)cc1 1260 nM
Cc1ccc(/C=C2\SC(=S)N(CCCC(=O)Nc3ccccn3)C2=O)cc1 10000 nM
CCCNC(=S)Nc1ccc(Br)cc1 7940 nM
O=C(CNC(=O)c1ccco1)OCc1c(F)cccc1Cl 15800 nM
CCn1c(SCc2cccc(C)c2)nnc1-c1ccccc1 501 nM
O=C(CSc1nc2ccccc2s1)NNC(=S)Nc1ccc(Br)cc1 2820 nM
Cc1cccc(NC(=S)Nc2ccc(Br)cc2)c1 708 nM
O=C(CSC1=NCCS1)N1CCN(c2ccc(Cl)cc2)CC1 3550 nM
Cc1ccc(NC(=S)Nc2ccc(Br)cc2)cc1 562 nM
O=C(Nc1cccc(NC(=O)c2ccc(-c3cccc(Br)c3)o2)c1)c1ccco1 2510 nM
Cc1ccc(Nc2nc(-c3sc(NC(=O)c4cccc(Cl)c4)nc3C)cs2)cc1 1410 nM
CCNc1ncc2nc(CCc3ccccc3)c(=O)n(C)c2n1 2510 nM
O=S(=O)(c1ccccc1)N1CCC[C@@]2(CCN(c3ccncc3)C2)C1 398 nM
CC1Cc2ccccc2N1C(=O)CSc1nnnn1C(C)C (stereo not given) 4470 nM
COc1ccc(-c2csc(NC(=O)CCn3cnc4ccccc4c3=O)n2)cc1OC 2820 nM
CCc1cccc(NC(=O)CN(C)S(=O)(=O)c2cnc[nH]2)c1 447 nM
CCOc1ccc(N(CCC#N)S(=O)(=O)c2ccc(OC)cc2)cc1 3550 nM
CN(Cc1ccco1)c1ncnc2ccc(-c3ccc4c(c3)OCO4)cc12 631 nM
O=S1(=O)CCN(c2ccccc2CC(c2c[nH]c3ccccc23)c2c[nH]c3ccccc23)CC1 3160 nM
Cc1ccc2[nH]c3c(N4CCc5ccccc5C4)ncnc3c2c1 1580 nM
CC(/C=N/n1c(-c2cccnc2)n[nH]c1=S)=C\c1ccccc1 2820 nM
CCN(CC)CCN1C(=O)C(=O)/C(=C(/O)c2ccc(OC)cc2)C1c1cccs1 (stereo not given) 14100 nM
Cc1cccc(C)c1OC1(c2ccccc2)OC(=O)c2ccccc21 (stereo not given) 251 nM
COc1ccc(-c2nnc(SCc3cccc(C)c3)n2N)cc1 2510 nM
CCOC(=O)C1=C(c2ccccc2)N=c2s/c(=C\c3ccco3)c(=O)n2C1c1cccs1 (stereo not given) 2240 nM
CCC(=O)Nc1cc2c(cc1C(=O)c1ccccc1)OCCO2 14100 nM
Cc1cc(N2CCOCC2)ncc1[N+](=O)[O-] 31600 nM
O=C(CSCc1ccc(Cl)cc1)Nc1nccs1 2510 nM
CO[C@@H]1COC(=O)C/C=C\[C@H](C)COC(=O)[C@H](Cc2ccccc2)NC(=O)C/C=C\[C@H]1C 2510 nM
COc1cc(N)c(Cl)cc1C(=O)CCC1CCN(CCNS(C)(=O)=O)CC1 10000 nM
CC(=O)N[C@@H](c1ccccc1)[C@]1(C)C[C@H]1[C@@H](C)C(=O)Nc1ccc2ccccc2c1 398 nM
C[C@@H](C(=O)Nc1ccc2ccccc2c1)[C@H]1C[C@]1(C)[C@H](NC(=O)c1cnccn1)c1ccccc1 15800 nM
C[C@@H](C(=O)Nc1ccc2ccccc2c1)[C@H]1C[C@]1(C)[C@H](NS(=O)(=O)c1ccc2ccccc2c1)c1ccccc1 251 nM
CC(=O)N[C@H](c1ccccc1)[C@@]1(C)C[C@@H]1[C@@H](C)C(=O)Nc1ccc2ccccc2c1 5010 nM

activity, negative = inhibition, inactive:
O=C1c2ccccc2-c2n[nH]c3cccc1c23 27.5%
CO[C@H]1COC(=O)[C@@H](CCSC)NC(=O)C/C=C\[C@@H](C)[C@H](OC)COC(=O)[C@@H](OCc2ccccc2)/C=C\[C@@H]1C -26% [at 11.4 µM]
O=C(O)c1cccnc1Nc1cccc(C(F)(F)F)c1 12.3% [at 25.6 µM]
CN(C)CCCN1c2ccccc2C(C)(C)c2ccccc21 1.8% [at 11.4 µM]
C#CCCCO/N=C1/C[C@@H](O)[C@@H](O)[C@@H]2[C@@H]3C(=O)N([C@@H](C)c4ccccc4)C(=O)[C@H]3CC[C@H]12 -27.2% [at 11.4 µM]
CCOc1ccc(CCNC(=O)C2CCN(S(=O)(=O)CC)CC2)cc1OCC -24.6%
C/C(CCN1CCc2nc(-c3ccccc3)c(-c3ccccc3)cc2C1)=N\OC[C@@H](O)[C@@H]1O[C@@H]2OC(C)(C)O[C@@H]2[C@H]1O 3.78% [at 11.4 µM]
C(=C1/CCCC2=C1Nc1ncnn1C2c1ccccc1)/c1ccccc1 (stereo not given) -28.3%
CCCOc1ccc(C(=O)NNC(=S)NC(=O)c2cc(-c3ccccc3)nc3ccccc23)cc1 -21.5%
CCCS(=O)(=O)N1CCCC(C(=O)NCCCN2CCN(c3ccc(F)cc3)CC2)C1 (stereo not given) -29.7%
CCCN(C(=S)Nc1ccccc1)C1CCS(=O)(=O)C1 (stereo not given) -23.4%
O=C(Nc1cccc(Cl)c1)Nn1cnnc1 11.3% [at 11.4 µM]
COc1ccc(-n2c(=O)c(-c3ccc(F)cc3)nc3cncnc32)cc1 -4.36%
Nc1ncnc2c1ncn2CCCCC(=O)O 24.1% [at 11.4 µM]
CCOC(=O)CCN1C(=O)[C@H]2[C@H]3[C@H](O)[C@H](O)C/C(=N/OC/C=C(\C)CCC=C(C)C)[C@@H]3CC[C@@H]2C1=O 6.34% [at 11.4 µM]
CN(C)c1ccc(/C=N\NC(=O)c2cnc3ccccc3c2)cc1 21.3% [at 11.4 µM]
Cc1cn2c(-c3ccncc3)nnc2s1 -27.6%
O=S(=O)(c1ccccc1)N1CCC2(CCN(Cc3ccncc3)CC2)CC1 -22.9%
CC(=NCC(=O)O)c1ccccc1 0.942% [at 11.4 µM]
CCN(CC)CCc1nc(-c2ccccc2)no1 -20.7% [at 25.6 µM]
c1ccc2c[n+](Cc3ccnc4ccccc34)ccc2c1 10.8% [at 11.4 µM]
NCS(=O)(=O)O 8.81% [at 11.4 µM]
C[C@@H](C(=O)Nc1ccc2ccccc2c1)[C@H]1C[C@]1(C)[C@H](NS(=O)(=O)c1ccc(-c2ccccc2)cc1)c1ccccc1 -37.2%
Cc1cc2c(nc1C)CCCN2C[C@H](O)CN1CCCc2nc(-c3ccc(Br)cc3)ccc21 -41.3% [at 11.4 µM] and -36.7% [at 11.4 µM]
O=C(/C=C/c1cccc([N+](=O)[O-])c1)NCCN1CCOCC1 -22.3%
CC(/C=N/NC(=O)c1cccc([N+](=O)[O-])c1)=C\c1ccccc1 -12%
Cc1ccc(-n2c(-c3ccccc3)cc(=O)nc2C)cc1 -21.5%
O=[N+]([O-])c1cccc2c[nH]nc12 7.18%
CCNc1ncc2nc(-c3cccc(C#N)c3)c(=O)n(C)c2n1 3.41%
CC(C)=C1C(=O)NN(c2ccc(F)c(Cl)c2)C1=O -21.5%
CC(=O)OC[C@@H]1O[C@@H](O/N=C2/C[C@@H](O)[C@@H](O)[C@@H]3[C@@H]4C(=O)N(c5cccc(Oc6ccccc6)c5)C(=O)[C@H]4CC[C@@H]23)[C@H](OC(C)=O)[C@H](OC(C)=O)[C@@H]1OC(C)=O -22% [at 11.4 µM]
Nc1c(-c2cccs2)cnn1-c1nc(-c2ccc(F)cc2)cs1 -22.7%
c1ccc(-n2ncc3c2ncn2cnnc32)cc1 -25.1%
CC(=O)Nc1cccc(N2C(=O)CCC2=O)c1 -11.5%
N[C@@H](Cc1c[nH]c2ccccc12)C(=O)O -11.9%
O=c1c(-c2ccccc2)nc2cnc(N3CCOCC3)nc2n1C[C@H]1CCCO1 -4.21%
CC(C)CO/N=C1/C[C@@H](O)[C@@H](O)[C@@H]2[C@@H]3C(=O)N([C@@H](C)c4ccccc4)C(=O)[C@H]3CC[C@@H]12 7.13% [at 11.4 µM]
O=C1C=C[C@@H](O)[C@H]2[C@@H]3C(=O)N(c4cccc(Oc5ccccc5)c4)C(=O)[C@@H]3CC[C@H]12 -33.5% [at 11.4 µM]
O=c1ncn(-c2ccccc2F)c2ncccc12 -27%
CCn1nc(C)c(NC(=O)/C=C/c2cnn(C)c2C)c1C 0.913%
OC[C@@H]1O[C@@H](n2cnc3c(N[C@H]4CCC[C@@H]4O)ncnc32)[C@H](O)[C@H]1O -26.2%
O=C(Nc1cnc2ccccc2c1)c1cccc(-n2cnnn2)c1 1.85%
C[C@@H](Cc1ccccc1)Nc1ncnc2c1ncn2[C@@H]1O[C@@H](CO)[C@H](O)[C@@H]1O 33.5%
COc1ccc(Oc2ncc3nc(-c4cn(C)c5ccccc45)c(=O)n(C)c3n2)cc1 17%
O=C(CCCN1CCC(O)(c2cccc(C(F)(F)F)c2)CC1)c1ccc(F)cc1 -23.7%
